In all, about 63,000 compounds went through this assay and about 1,100 (1.7%) were called active. The sample as a whole holds a higher share of actives than the screen did. Potency and affinity values are given separately. A number with no mark means an inactive call. No stated cut-off is given here; in the data, active means cytotoxicity above about 50%; inactive means the rest.
assay: cytotoxicity in HPDE-C7 cells, cell-based, fluorescence, HTS (AID 430); conditions: HPDE-C7 pancreatic duct cells viability, at 10 µM, active compounds read high;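 further: cells exposed to compound for 48 hours before viability readout; 0% = vehicle and 100% = reference cytotoxic drug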

Row | SMILES | cytotoxicity
1 | COc1ccc(C(c2sc3nc(C)nn3c2O)N2CCC(O)CC2)cc1OC (configuration not stated) | -15.1%
2 | Cn1nnc(NC(=O)c2ccc(C(C)(C)C)cc2)n1 | -6.6%
3 | Cc1ccc(NC(=O)Nc2ccc3c(c2)N(C)C(=O)CS3)nc1 | -4.8%
4 | CCOc1ccc(-c2nnc3ccc(SCC(=O)N4CCN(c5ccccc5)CC4)nn23)cc1 | 56.6% (active)
5 | CCOc1ccc(C)cc1S(=O)(=O)NC1CCCCC1 | 4.3%
6 | CC(C)N1CC=C2C(C#N)=C(N)C(C#N)(C#N)C(c3ccccc3)C2C1 (configuration not stated) | 12.8%
7 | CCCCS(=O)CC(COCc1ccccc1)OC(=O)CSc1nc(C)cc(C)n1 (configuration not stated) | 8.8%
8 | N#CC(C(=O)NCc1ccccc1)c1nc2ccccc2nc1N1CCCC1 (configuration not stated) | -2%
9 | Cc1cccn2c(=O)c3cc(C(=O)N4c5ccccc5CC4C)n(C)c3nc12 (configuration not stated) | 87.3% (active)
10 | O=C(COc1ccccc1)Nc1nc2ccccc2[nH]1 | -9.3%
11 | CC(=O)N(CC(=O)Nc1nn(-c2ccccc2)nc1C(N)=O)Cc1ccccc1 | -8.2%
12 | CC1Cc2cc(-c3csc(NC(=O)Cc4cccs4)n3)ccc2N1S(C)(=O)=O (configuration not stated) | 56.2% (active)
13 | COc1cccc(N2CCN(CC(=O)c3c[nH]c4ccc(OC)cc34)CC2C)c1 (configuration not stated) | 9.5%
14 | Cc1nc(Nc2nc(-c3ccccc3)cc(=O)[nH]2)nc2ccccc12 | 52.3% (active)
15 | Cc1nn(-c2ccccc2)c(N2CCCC2)c1/C=N/n1cnc2scc(-c3ccccc3)c2c1=O | 24.5%
16 | CCOC(=O)Cn1cnc2c(C#N)c3n(c2c1=O)CCCCC3 | -8.7%
17 | O=C1c2[nH]nc(-c3ccccc3O)c2C(c2ccccc2)N1Cc1ccco1 (configuration not stated) | 21.9%
18 | CCC(C)Oc1cccc(C(=O)Nc2ccccc2N2CCOCC2)c1 (configuration not stated) | 1.7%
19 | CCCn1c(CNc2ccc(Br)cc2)nc2ccccc21 | 50.8% (active)
20 | CC(C)N1C(=O)CCC1C(=O)N1CCN(c2ccccn2)CC1 (configuration not stated) | 9.8%
21 | c1ccc(CSc2nnc3c(n2)OC(c2ccco2)Nc2ccccc2-3)cc1 (configuration not stated) | -3.6%
22 | COc1ccccc1-n1cnc2cc(NC(C)=O)ccc21 | -8.6%
23 | CC1CCN(C(=O)CSc2nc(N)c3c4c(sc3n2)CN(C)CC4)CC1 | 5.8%

Row | SMILES | cytotoxicity
24 | COc1ccccc1Cn1c(=O)c2ccccc2n2c(SCC(=O)N3CCCCC3)nnc12 | -4.5%
25 | CCCSc1nc2c(c(=O)[nH]c(=O)n2C)n1C | 2.1%
26 | CN1CCN(C(c2cccnc2)c2ccc3cccnc3c2O)CC1 (configuration not stated) | -9.1%
27 | CCOC(=O)c1c(CN2CCN(CCO)CC2)n(C)c2cc(Br)c(OC)cc12 | 77% (active)
28 | CCOc1ccccc1Oc1cn[nH]c1-c1ccc(OC)cc1O | 51.7% (active)
29 | CC(C)NC(=O)Cn1c(SCC(=O)N2CCCCCC2)nc2ccccc21 | -7.8%
30 | Cc1ccc(O)c(CC(C)C)n1 | -4.7%
31 | O=C(CC1Oc2ccccc2NC1=O)NCCCN1CCN(C2CCCCC2)CC1 (configuration not stated) | 2.6%
32 | Cc1ccc(-n2ncc3c(N4CCCC4)ncnc32)c(C)c1 | -2.3%
33 | O=C1NC(c2cccs2)Nc2sc3c(c21)CCCC3 (configuration not stated) | 0.6%
34 | O=C(Nc1nc2ccccc2n1CCN1CCCCC1)c1ccco1 | -1.1%
35 | COCC(C)NC(=O)CCS(=O)(=O)c1nc(-c2ccc(OC)cc2)cc(C(F)(F)F)n1 (configuration not stated) | 66.1% (active)
36 | CC(C)c1ccc(OC(=O)NCCO)cc1 | -0.9%
37 | COc1cccc(/C(O)=C2/C(=O)C(=O)N(CCN3CCOCC3)C2c2cccnc2)c1 (configuration not stated) | -7.7%
38 | Cc1ccc(NC(=O)c2ccco2)cc1C | -2.6%
39 | O=C1CC(c2ccccc2)Sc2ccccc2N1 (configuration not stated) | -15%
40 | COc1ccc(NS(=O)(=O)c2ccc3oc4ccccc4c3c2)cn1 | 25.3%
41 | O=C(Nc1nc(-c2cccnc2)cs1)c1ccc(S(=O)(=O)N2CCOCC2)cc1 | -18.5%
42 | COc1cccc2sc(Nc3nnc(-c4ccccc4Cl)o3)nc12 | 52.9% (active)
43 | CCn1c2ccccc2c2cc(Nc3cc(C)nc4ncnn34)ccc21 | 64.5% (active)
44 | Cc1ccc(C2(C(F)(F)F)NC(=O)N3CCCN=C3S2)cc1 (configuration not stated) | -18.8%
45 | COc1ccc(Cl)cc1N(CC(=O)N1CCN(Cc2ccccc2)CC1)S(C)(=O)=O | -0.8%
46 | Cc1cccc(S(=O)(=O)C(C#N)c2nc3ccccc3nc2N2CCCC2)c1 (configuration not stated) | -7.1%

Row | SMILES | cytotoxicity
47 | CCCOCCOC(=O)c1[nH]c2c(c1C)C(=O)CC(c1cc(OC)ccc1OC)C2 (configuration not stated) | 60.7% (active)
48 | CCC(Sc1nccn1C)C(=O)Nc1cccc2ccccc12 (configuration not stated) | -6.2%
49 | Cc1cc(=O)[nH]c(N2CCN(C(c3ccccc3)c3ccccc3)CC2)n1 | -6%
50 | COc1ccc(C(=O)N(CN2CCCC2=O)c2nccs2)cc1OC | 6.2%
51 | CCOC(=O)C1=C(C)NC(=O)NC1c1ccc(OC)c(Cl)c1 (configuration not stated) | -1.8%
52 | CCC(c1nnnn1CCc1ccccc1)N(Cc1ccco1)Cc1cc2cc(C)cc(C)c2[nH]c1=O (configuration not stated) | 10.7%
53 | CCC(NC(C)C)C(O)c1ccc(O)c(O)c1 (configuration not stated) | 15.3%
54 | Cc1cc(C)n(S(=O)(=O)Cc2ccccc2)n1 | -8.3%
55 | CCc1ccc(NC(=O)CSC2=C(C#N)C(c3ccco3)C3=C(CCCC3=O)N2)cc1 (configuration not stated) | -0.7%
56 | O=C(CCS(=O)(=O)c1ccc(Br)cc1)N1CCN(c2ccccc2)CC1 | -1.2%
57 | CCOC(=O)CSc1nc2cc(C(=O)N3CCC(C(N)=O)CC3)ccc2c(=O)n1-c1ccccc1 | -8.3%
58 | CCN(CC)C(=O)CSc1nc(C)cc(-c2cccs2)c1C#N | 9.8%
59 | O=C1CC(c2ccncc2)c2cc3c(cc2N1)OCCO3 (configuration not stated) | -10.2%
60 | Cc1ccc(CNC(=O)c2cn(C3CCCCC3)c(=O)c3c2c2ccccc2n3C)o1 | -4%
61 | O=C(NCc1nc2ncc(Br)cc2[nH]1)c1ccccc1 | -4.4%
62 | O=C1CC(c2ccco2)CC(O)=C1C=NCCO (configuration not stated) | 5.2%
63 | CCc1cc(-c2[nH]ncc2-c2ccc3c(c2)OCO3)c(O)cc1O | 46.1%
64 | COc1ccc(C(=O)OCn2nnc3ccccc3c2=O)cc1OC | 6.3%
65 | O=C(Nc1cccnc1)c1ccc(Cl)c(S(=O)(=O)N2CCCCCC2)c1 | 12.4%
66 | O=C(CSc1nnc(-c2ccccc2)o1)n1c2c(c3ccccc31)CCCC2 | 53.3% (active)
67 | CCOc1ccc(N(CC(=O)NC(C)(C)C)S(=O)(=O)c2c(C)noc2C)cc1 | -7.4%
68 | CCN(Cc1ccccc1)Cc1cc(OC)cc(OC)c1 | 8%
69 | O=C(c1ccccc1C(=O)N1CCN(c2ccc(F)cc2)CC1)N1CCN(c2ccc(F)cc2)CC1 | 2.5%

Row | SMILES | cytotoxicity
70 | COc1ccc(-c2nc(N)nc(C)c2Oc2ccccc2Br)c(O)c1 | 87.7% (active)
71 | CC(=O)c1sc(NC(=O)c2ccco2)nc1-c1ccccc1 | -1%
72 | COc1ccc2nc(NC(=O)CN(c3ccc(C)cc3)S(=O)(=O)c3c(C)nn(C)c3C)sc2c1 | 10.7%
73 | CCc1nc(NC2CCCCC2)c(C#N)c2c1COC(C)(C)C2 | 63.4% (active)
74 | O=C(c1ccc(CS(=O)(=O)Cc2ccc(Cl)cc2)o1)N1CCCC1 | 7.7%
75 | N#Cc1c2c(c(=S)n(-c3ccccc3)c1N)CCCC2 | 1.6%
76 | CC1(C)Nc2ccc(O)cc2-c2c1ssc2=S | 67.4% (active)
77 | COc1ccc2nc(Nc3nc(C)c(CCC(C)C)c(=O)[nH]3)nc(C)c2c1 | 6.2%
78 | CN1C(=O)c2cccc(NC(=O)Cc3ccccc3)c2C1=O | -1.7%
79 | O=C(NCCn1cccc1)c1cccc2ccccc12 | 1.3%
80 | CCN(CC)S(=O)(=O)c1ccc(F)cc1 | -8.3%
81 | Cc1ccc(NC(=O)c2nnn(-c3cc(C)cc(C)c3)c2N)cc1 | 55.6% (active)
82 | COc1ccc(NC(=O)N(CCC(C)C)C(C)c2ccccn2)c(OC)c1 (configuration not stated) | -1.9%
83 | Nc1ccccc1OCCOCCOCCOc1ccccc1N | 5.3%
84 | CCSc1nnc(NC(=O)CSc2nccn2-c2cc(C)cc(C)c2)s1 | -2.2%
85 | N#Cc1c(N)nc2c(c1N)CC(=O)N2c1ccccc1-c1ccccc1 | 0.1%
86 | CC1(C)CC(=O)c2sc(NC(=O)CN3C(=O)CCC3=O)nc2C1 | -5.4%
87 | O=c1cc(CN2CCN(c3ccc(F)cc3)CC2)nc2sccn12 | -3.4%
88 | COc1ccc(C(O)P(=O)(O)CCc2ccccc2)cc1 (configuration not stated) | -28.1%
89 | Cc1oc(-c2ccccc2F)nc1CS(=O)CC(=O)NCc1cccs1 (configuration not stated) | -2.6%
90 | CC(C)COC(=O)C(N)C(C(=O)OCC(C)C)c1ccccc1 (configuration not stated) | -6.4%
91 | CCc1ccc2c(c1)C(C)=CC(C)(C)N2 | 3.5%
92 | COC(=O)CC1=NC(=O)CS1 | 0.6%
